An excerpt weighted towards active compounds, which were near 19% of everything screened.
TDP1 cell CPT = DT40-hTDP1 cell growth loss with CPT | chicken DT40 Tdp1-/-;hTDP1 cells + 20 nM CPT, ATP luminescence, 48 h | Potency, µM (doses to about 46.2 µM), inactives show top-dose activity change, negative = growth inhibition, most hits filed as inhibitors | actives 12% (n = 420,000) | AID 686979; also: potency is read from the fitted curve at half-maximal effect; % is scaled to controls: 0 for no effect and ±100 for the full control effect; nearly all actives have a fitted effect of over 55% in size
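Chicken DT40 Tdp1-/- cells stably complemented with human TDP1 were seeded at 400 cells/well in medium containing 20 nM camptothecin, exposed to pin-transferred compounds, and grown at 37 °C for at least 48 hr. Viability was read as ATP luminescence.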
BCR signal inh = inhibitors of chronic active B-cell receptor signaling; ABC-DLBCL IkBa-CBG/CBR reporter, luminescence ratio, 4 h; Potency, µM (series often up to 46.1 µM), for inactives: at the highest dose activity change, negative = inhibition, most hits filed as inhibitors; actives 0.05% (n = 340,000); AID 493014; active = well fitted inhibition curve with a large enough effect in the signal ratio, with a control signal flat, not every such curve was filed as active; inconclusive = small, poorly fitted or top-dose-only effect, or effect the other way, or a change in a side signal; the % refers to the signal ratio;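 also: potency is read from the fitted curve at half-maximal effect; plate controls were basal doxycycline-induced cells for no effect and cells given 10 µM MG132 for full effect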
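TMD8 ABC-DLBCL cells carrying doxycycline-inducible green luciferase fused to IkappaBalpha plus unfused red luciferase were exposed to compounds (up to 46 uM) for 4 hrs at 37C. Activity came from the overlap-corrected green/red luminescence ratio.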
IL1B secr inh = blocks inflammasome-driven IL-1 beta release; THP-1 LPS/ATP IL-1B secretion, AlphaLISA, 16 h; active compounds read low; activity change, % at 57.5 µM; actives 4.7% (n = 360,000); in the data active = activity change below about -50%; inconclusive = mostly about -30% to -49%; also: % is scaled to controls: 0 for no effect and ±100 for the full control effect
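Secreted IL-1B measured by AlphaLISA bead assay after 16 h compound exposure of THP-1 cells; compounds (final up to 57.5 uM) added 1 h before LPS (250 ng/mL) and ATP (1.25 mM) stimulation; lower signal means less secretion.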
MCF10A rerep = induces DNA re-replication in MCF 10a normal breast cells. MCF 10A DNA re-replication, Hoechst nuclear intensity, 48 h. Potency, µM (series often up to 46.1 µM), for the others: top-dose activity, positive = re-replication, most hits filed as activators. actives 2.9% (n = 350,000); also: potency is read from the fitted curve at half-maximal effect; % of control where 0% means no effect; nearly all actives have a fitted effect of over 50% in size
SW480 rerep = inducers of DNA re-replication in SW480 colon cancer cells; SW480 DNA re-replication, Hoechst DNA content imaging, 48 h; Potency, µM (series often up to 46.1 µM), for inactives: top-dose re-replication activation, most hits filed as activators; actives 1.8% (n = 340,000); also: potency is read from the fitted curve at half-maximal effect; % of control where 0% means no effect; nearly all actives have a fitted effect of over 55% in size
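Treated cells incubate 48 hr (37 C, 5% CO2), are stained 40 min with Hoechst, and nuclear fluorescence is enumerated; a rise in nuclei with high DNA signal marks re-replication.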
DT40 TDP1 no CPT = qHTS for Inhibitors of human tyrosyl-DNA phosphodiesterase 1 (TDP1): qHTS in cells in absence of CPT; DT40 Tdp1-/- hTDP1 cells, no CPT, ATP luminescence, 48 h; Potency, µM (highest dose often 46.2 µM), for inactives: at the highest dose activity change, negative = growth inhibition, hits mostly inhibitors; actives 15% (n = 420,000); AID 686978, 2013; also: potency is read from the fitted curve at half-maximal effect; % is scaled to controls: 0 for no effect and ±100 for the full control effect; nearly all actives have a fitted effect of over 55% in size
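Stably hTDP1-transfected Tdp1-null chicken DT40 cells were treated with library compounds minus camptothecin and grown for at least 48 hr at 37 °C, after which cellular ATP was quantified by luminescence.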
Numbers without * were called inactive; ? = inconclusive; nt = no result shown; ! = a repeat was not active; [ ] = another dose, or the depositor's remark. Unless noted, calls follow the shape of the dose curve; as a rule, active = well fitted curve in the direction sought with a large enough effect; inconclusive = small, poorly fitted or top-dose-only effect, or another doubt; inactive = no such curve, though single readings can be large; an effect the other way counts as inactive or inconclusive.

SMILES	TDP1 cell CPT	BCR signal inh	IL1B secr inh	MCF10A rerep	SW480 rerep	DT40 TDP1 no CPT
COc1cc(/C=N/Nc2nn3cnnc3c3ccccc23)ccc1O	7.31µM*	?	-1.1	-1.1%	-7.8%	?
CC(=O)c1ccc(S(=O)(=O)N2CCN(c3ccnc4cc(Cl)ccc34)CC2)cc1	8.2µM*	nt	?	nt	nt	7.31µM*
CCCN1C(=O)c2ccccc2NC1c1ccc(OC)c(COc2ccc([N+](=O)[O-])cc2)c1 (centres undefined)	10µM*	nt	nt	nt	nt	10µM*
COc1ccc(CCNC(=O)Cc2ccc(OC)c(OC)c2)cc1OC	?	0.0%	-10.4	-2.8%	?	?
COc1ccc(C(=O)COC(=O)c2ccc3c(c2)OCO3)c(OC)c1	-14.1%	-6.3%	-23.6	4.6%	-6.6%	-9.0%
COC(=O)c1cc(NC(=O)c2ccc(Cn3cc(Cl)cn3)o2)cc(C(=O)OC)c1	?	?	-8.9	?	0.1%	-3.8%
CC(C)C[C@H]1CN=C(N(C)C)N1CCCCc1ccccc1	5.17µM*	-11.6%	?	9.3%	-0.3%	2.59µM*
Cc1ccc(OCCNC(=O)CCc2ccccc2)cc1C	19.5%	nt	-12.3	?	?	-24.1%
Cc1ccc(-c2nc3ccccc3o2)cc1NC(=O)C(C)Oc1ccccc1 (centres undefined)	1.2%	nt	nt	nt	nt	-14.2%
CN(C)c1ccc(C(CNC(=O)c2c(F)cccc2Cl)N2CCOCC2)cc1 (centres undefined)	-23.5%	nt	nt	nt	nt	-20.1%
Cc1cc(NC(=O)c2c(C)noc2C)no1	2.8%	6.6%	20.0	16.4µM*	?	-13.1%
CCc1ccc(CN(Cc2ccco2)c2cnc(S(C)(=O)=O)nc2C(=O)Nc2c(C)cccc2C)cc1	16.4µM*	nt	nt	nt	nt	18.4µM*
COC(=O)CCC(=O)NC(=S)Nc1ccc(S(=O)(=O)Nc2cc(OC)nc(OC)n2)cc1	15.8%	-0.4%	36.5	-4.1%	2.59µM*	-20.5%
CCOP(=O)(OCC)C(C)(C)NC(=O)Nc1ccc(Cl)c(Cl)c1	-17.5%	?	-66.5*	-1.7%	10.9%	?
CCCOc1ccc(/C=C/C(=O)N2CCN(C(=O)c3ccco3)CC2)cc1OC	?	nt	2.4	nt	nt	13µM*
Cc1cc(C)cc(NC(=S)N(CCN2CCCCC2)Cc2ccco2)c1	?	4.1%	-12.2	-11.2%	-4.3%	?
CCOC(=O)C1CCN(CC(C)(C)NS(=O)(=O)c2ccc(C)cc2)CC1	1.4%	-11.7%	5.9	0.1%	-5.3%	-25.3%
CCCCc1ccc(NC(=O)CSc2nnc3[nH]c(=O)cc(C)n23)cc1	-1.6%	6.9%	nt	nt	nt	-8.4%
O=C(CCCCCNC(=O)N1CCn2c1nc1ccccc12)NCc1ccccc1Cl	?	3.7%	-12.2	2.5%	-3.9%	?
C=CCOc1c(Br)cc(CNCCCN2CCOCC2)cc1OC	-27.8%	-0.7%	3.8	4.5%	0.8%	?
Cc1ccc(CN(C)C(=O)c2ccccc2NC(=O)c2ccccc2)o1	?	-15.8%	0.0	17.2%	2.5%	-9.2%
Cc1ccccc1Oc1nc2c(c(=O)n(C)c(=O)n2C)n1Cc1ccc(Br)cc1	-7.4%	nt	nt	nt	nt	-10.8%
O=C(CN1C(=O)NC(CCc2ccccc2)C1=O)Nc1ccc(F)c(F)c1F (centres undefined)	25.9µM*	-0.6%	-12.9	3.9%	-23.9%	?
Cc1ccc(SC[C@H](C)CN2CC[C@H](NC(=O)OCc3ccccc3)CCC2=O)cc1	15.8µM*!	0.4%	19.3	30.1%	-12.6%	11.2µM*
CC1(C)CC(=O)C=C(c2ccc(COC(=O)c3cccc(C(F)(F)F)c3)cc2)C1=O	?	nt	21.8	nt	nt	?
SMILES	TDP1 cell CPT	BCR signal inh	IL1B secr inh	MCF10A rerep	SW480 rerep	DT40 TDP1 no CPT
Cc1nn(-c2ccccc2)c(Cl)c1/C=N/Nc1nnc(C)c(=O)[nH]1	?	?	23.3	6.1%	4.1%	?
COc1ccc(CCNC(=O)COC(=O)c2cc(=O)[nH]c3ccccc23)cc1	-16.3%	4.9%	15.5	-0.5%	-7.0%	-12.0%
Oc1ccc(C[C@H]2CN([C@@H](Cc3ccccc3)CN3CCC[C@@H]3CN3C(=S)NC[C@@H]3Cc3ccccc3)C(=S)N2CC2CCCCC2)cc1	?	nt	?	nt	nt	25.9µM*
O=C(Nc1csc(Cc2c(Cl)cccc2Cl)n1)NN1CCOCC1	-1.8%	-0.5%	-84.2*	20.2%	-3.7%	-21.5%
COc1ccccc1N(CC(O)COc1c(C)cc(C)cc1C)S(=O)(=O)c1ccccc1 (centres undefined)	?	?	-56.3*	?	?	?
COc1ccc(C)cc1NC(=O)CNC(c1ccccc1)c1ccc(C)cc1 (centres undefined)	3.26µM*	?	115.4	?	2.59µM*	3.26µM*
Cc1c(Cl)cccc1NC(=O)CSc1ccc(-c2ccccn2)nn1	?	nt	nt	nt	nt	23.1µM*
COc1ccc(/C=C/C(=O)OCC(=O)NCCC2=CCCCC2)cc1OC	?	-6.4%	9.8	-6.6%	-8.8%	16.4µM*
O=C1NC(Cc2ccccc2)c2nc3ccc(Cl)cc3c(=O)n2-c2ccccc21 (centres undefined)	nt	-3.9%	nt	nt	nt	nt
Cc1c2ccccc2nc2c(F)c(N(C)C)c(F)c(F)c12	?	7.0%	16.8	?	19.0%	?
CC(C)c1c(C(=O)NCC(C)(C)N2CCOCC2)cnn1-c1nccc(-c2ccccc2F)n1	-13.9%[9.04 µM]	nt	nt	nt	nt	?
COc1cccc(CNC(=O)CSc2nc3ccc(C)cc3[nH]2)c1	?	-0.3%	-11.0	3.3%	-8.1%	-15.7%
CCOC(=O)N1CCN(C(=O)c2ccc3c(=O)n(Cc4ccccc4)c(=S)[nH]c3c2)CC1	-15.9%	-4.5%	29.9	16.8%	-0.4%	0.1%
CNC(=O)Nc1ccc2nc(C)oc2c1	-9.3%	2.3%	-14.5	0.2%	-0.5%	-25.3%
CCOC(=O)C1C(=O)C(=O)N(C2CCCCC2)C1C(=O)OCC (centres undefined)	26.3%	nt	7.3	0.4%	-7.7%	-1.0%

Assay outcomes deposited in PubChem by National Center for Advancing Translational Sciences (NCATS).
